PubChem BioAssay AID1159580 (chemical genetic matrix, 2015)
Several values for one entry are separate records, joined by “and”; a condition that tells them apart may be missing. Equal values may be shown once. The campaign covered roughly 5,500 compounds. About 2,000 (36%) were called active. About 18% were inconclusive and are not listed. Rule as the data show it: active = normalized growth mostly below about 0.91 (no sharp cut-off); inconclusive = no clear call, values can overlap the other calls; inactive = mostly above about 0.92. The list shows a part of the results.

Assay: chemical genetic growth profiling, strain panel (AID 1159580);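 also: tested at 20 µM; growth read once vehicle control cultures reached saturation at 30 °C; 1 = growth at the plate median or of vehicle wells; lower values mean less growth of the strain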
Conditions: S. cerevisiae deletion strains, growth OD

Measured: normalized growth

CCC1C(=O)OCC1Cc1cncn1C (stereo not given)
inactive: locus YAL013W, strain DEP1, stronger effect = lower value 1.01 and 0.986 | locus YAL021C, strain ccr4, stronger effect = lower value 1.01 | locus YAL026C, strain drs2, stronger effect = lower value 1.01 and 1.02 | locus YAL030W, strain snc1, stronger effect = lower value 1.03 and 1.01 | locus YAL040C, strain CLN3, stronger effect = lower value 1.04 and 1.02 | locus YBL061C, strain skt5, stronger effect = lower value 1.03 and 1.02 | locus YBR009C, strain hhf1, stronger effect = lower value 1.01 and 1 | locus YBR021W, strain FUR4, stronger effect = lower value 0.985 and 1 | locus YBR023C, strain chs3, stronger effect = lower value 1.03 and 1.02 | locus YBR171W, strain sec66, stronger effect = lower value 1.02 and 1.03 | locus YBR229C, strain ROT2, stronger effect = lower value 1.01 | locus YBR231C, strain swc5, stronger effect = lower value 1.02 and 1.01 | locus YBR279W, strain paf1, stronger effect = lower value 1.03 and 1.01 | locus YCL011C, strain gbp2, stronger effect = lower value 1.03 and 1.02 | locus YCL016C, strain dcc1, stronger effect = lower value 1.03 and 1.02 | locus YCL029C, strain bik1, stronger effect = lower value 1.03 and 0.998 | locus YCL061C, strain MRC1 (second series), stronger effect = lower value 1.01 and 0.993 | locus YCL061C, strain MRC1, stronger effect = lower value 1.01 | locus YCL069W, strain vba3, stronger effect = lower value 1.02 and 1.01 | locus YCR088W, strain abp1, stronger effect = lower value 1.02 and 1 | locus YDL005C, strain med2, stronger effect = lower value 1.01 and 1.03 | locus YDL035C, strain GPR1, stronger effect = lower value 1.01 | locus YDL040C, strain nat1, stronger effect = lower value 1.02 and 1.01 | locus YDL074C, strain BRE1, stronger effect = lower value 1.02 and 1.03 | locus YDL101C, strain DUN1, stronger effect = lower value 1.02 | locus YDL134C, strain PPH21, stronger effect = lower value 1.01 and 1.02 | locus YDL185W, strain tfp1, stronger effect = lower value 1.02 and 1 | locus YDL192W, strain arf1, stronger effect = lower value 1.02 and 1 | locus YDR001C, strain nth1, stronger effect = lower value 1.01 and 1 | locus YDR069C, strain doa4, stronger effect = lower value 1.01 and 1.02 | locus YDR101C, strain arx1, stronger effect = lower value 1.02 and 0.975 | locus YDR137W, strain rgp1, stronger effect = lower value 1.05 and 1.1 | locus YDR159W, strain sac3, stronger effect = lower value 1.01 and 1.02 | locus YDR162C, strain NBP2, stronger effect = lower value 1.01 and 1.05 | locus YDR195W, strain ref2 1 and 0.98 | locus YDR297W, strain sur2, stronger effect = lower value 1.02 | locus YDR318W, strain mcm21, stronger effect = lower value 1.03 and 0.997 | locus YDR334W, strain swr1, stronger effect = lower value 1.01 and 1.02 | locus YDR335W, strain msn5, stronger effect = lower value 1.02 | locus YDR363W, strain ESC2, stronger effect = lower value 1.03 and 1.01 | locus YDR388W, stronger effect = lower value 1.02 and 0.992 | locus YDR392W, strain spt3, stronger effect = lower value 0.976 and 0.974 | locus YDR502C, strain sam2, stronger effect = lower value 1.04 and 1.01 | locus YEL003W, strain gim4, stronger effect = lower value 1.01 and 1.02 | locus YEL037C, strain rad23, stronger effect = lower value 1.01 | locus YEL061C, strain CIN8 (second series), stronger effect = lower value 1.02 and 1.03 | locus YEL061C, strain CIN8, stronger effect = lower value 1.01 | locus YER002W, strain NOP16, stronger effect = lower value 1.02 and 0.975 | locus YER015W, strain faa2, stronger effect = lower value 1.02 and 1.01 | locus YER016W, strain bim1, stronger effect = lower value 1.01 | locus YER110C, stronger effect = lower value 1.02 and 0.99 | locus YER111C, strain swi4, stronger effect = lower value 1.02 | locus YER155C, strain BEM2 (second series), stronger effect = lower value 1.01 and 1.03 | locus YER155C, strain BEM2, stronger effect = lower value 0.99 and 1 | locus YER167W, strain BCK2, stronger effect = lower value 1.01 and 1.02 | locus YFR010W, strain ubp6, stronger effect = lower value 1.03 and 1 | locus YGL078C, strain dbp3, stronger effect = lower value 1.01 and 1 | locus YGL086W, strain mad1, stronger effect = lower value 1 and 0.996 | locus YGL167C, strain pmr1, stronger effect = lower value 1.03 | locus YGL173C, strain kem1, stronger effect = lower value 1.01 | locus YGL227W, strain vid30, stronger effect = lower value 1.02 | locus YGL240W, strain doc1, stronger effect = lower value 1.01 | locus YGL248W, strain PDE1, stronger effect = lower value 1.01 and 1.02 | locus YGL253W, strain hxk2, stronger effect = lower value 1.01 | locus YGR078C, strain PAC10, stronger effect = lower value 1.04 and 1 and 1.02 | locus YGR135W, strain pre9, stronger effect = lower value 1.01 | locus YGR229C, strain SMI1, stronger effect = lower value 1.02 and 1 and 0.999 | locus YGR252W, strain gcn5, stronger effect = lower value 0.969 and 0.983 | locus YHR013C, strain ard1, stronger effect = lower value 1.06 and 1.01 | locus YHR027C, strain rpn1, stronger effect = lower value 1.02 | locus YHR030C, strain SLT2, stronger effect = lower value 1.01 and 0.975 | locus YHR079C, strain IRE1 (second series), stronger effect = lower value 1.03 and 0.989 | locus YHR079C, strain IRE1, stronger effect = lower value 0.975 | locus YHR094C, strain hxt1, stronger effect = lower value 1.02 and 0.997 | locus YHR129C, strain ARP1, stronger effect = lower value 1.01 | locus YHR142W, strain chs7, stronger effect = lower value 1.03 and 1.01 | locus YHR200W, strain rpn10, stronger effect = lower value 1.01 and 0.999 | locus YIL066C, strain RNR3, stronger effect = lower value 1.02 and 1.01 | locus YIL073C, strain SPO22, stronger effect = lower value 1.06 and 1.02 | locus YIL125W, strain kgd1, stronger effect = lower value 0.997 and 1.01 | locus YIR030C, strain dcg1, stronger effect = lower value 1.02 and 0.993 | locus YJL092W, strain hpr5, stronger effect = lower value 1.01 | locus YJL095W, strain BCK1 (second series), stronger effect = lower value 1.02 | locus YJL095W, strain BCK1, stronger effect = lower value 1.03 and 0.988 and 1.01 | locus YJL115W, strain asf1, stronger effect = lower value 1.01 and 1.02 | locus YJL129C, strain trk1, stronger effect = lower value 1.04 and 1.03 | locus YJL134W, strain LCB3, stronger effect = lower value 1.01 | locus YJL154C, strain vps35, stronger effect = lower value 1.02 and 1.01 | locus YJL164C, strain tpk1, stronger effect = lower value 1.01 and 1.02 | locus YJL166W, strain qcr8, stronger effect = lower value 1.02 | locus YJL168C, strain set2, stronger effect = lower value 1.01 and 0.999 | locus YJL187C, strain SWE1 (second series), stronger effect = lower value 1.02 and 1.01 | locus YJL187C, strain SWE1, stronger effect = lower value 1.02 and 1.01 | locus YJR043C, strain POL32, stronger effect = lower value 1.02 and 1 | locus YJR066W, strain TOR1, stronger effect = lower value 0.971
